# The list is not random: actives were taken first. Their share in the collection is about 6%.
# D1 potentiator – enhances dopamine response at the human D1 receptor; P21728; HEK293 TREx D1 cells, calcium flux, dopamine EC20 potentiation; potentiation, % at 10 µM; 0.036% of 360,000 active; AID 504651; in the data active = potentiation above about 30%
# D3 antag – blocks the human D3 dopamine receptor; D3R cells, DiscoveRx beta-arrestin luminescence, antagonist mode; stronger effect = lower value; max response, negative = inhibition, %; 2.5% of 360,000 active; AID 652054; in the data active = max response below about -50%; inconclusive = no clear call, values can overlap the other calls
# Target sequence (P35462 whole entry, looked up): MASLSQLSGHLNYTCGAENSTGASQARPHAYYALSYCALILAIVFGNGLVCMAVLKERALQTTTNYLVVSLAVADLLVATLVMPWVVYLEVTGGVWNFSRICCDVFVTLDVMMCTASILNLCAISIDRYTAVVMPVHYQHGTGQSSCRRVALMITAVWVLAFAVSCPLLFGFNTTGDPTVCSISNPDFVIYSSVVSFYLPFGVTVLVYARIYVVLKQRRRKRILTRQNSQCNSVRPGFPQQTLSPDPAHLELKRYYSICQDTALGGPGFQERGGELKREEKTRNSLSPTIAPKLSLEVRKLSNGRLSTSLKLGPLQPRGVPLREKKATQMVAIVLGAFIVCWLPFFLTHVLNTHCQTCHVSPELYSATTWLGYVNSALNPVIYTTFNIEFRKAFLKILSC
#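 Cells expressing the human receptor were seeded at 1500 cells/well, incubated overnight at 37 degrees C in 5% CO2, then exposed to library compounds with dopamine controls for 90 minutes at 37 degrees C before luminescent detection.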
# D1 antag – antagonists of human D1 dopamine receptor; 3.2% of 360,000 active; P21728; activity change, negative = inhibition, % at 10 µM; HEK293 TREx D1 cells, calcium flux, dopamine EC80; stronger effect = lower value; AID 504652; in the data active = activity change below about -30%
#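 Allosteric or orthosteric antagonism assessed as attenuation of the calcium response to EC80 dopamine, added 180 s after compound, in induced HEK293 Trex D1 cells loaded with no-wash calcium dye.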
# D3 ag – D3 dopamine receptor (human) agonism; P35462; D3R DiscoveRx beta-arrestin cells, luminescence, 90 min; max activation, %; 0.58% of 410,000 active; AID 652048; in the data active = max activation above about 30%
#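 Agonist-mode cell screen: cells plated at 1500/well and incubated overnight at 37 °C, then exposed to library compounds for 90 min at 37 °C. Detection reagent was added for 30–60 min at room temperature, and luminescence was read.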
# D1 agonist – activates the human D1 dopamine receptor | P21728 | HEK293 T-REx D1 cells, calcium flux, agonist mode | activation, % at 2 µM | 1% of 360,000 active; in the data active = activation above about 30%
#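 Tetracycline-induced HEK293 TREx D1 cells, force-coupled to calcium signalling, were dye-loaded with a no-wash calcium kit. Compound was pin-added after a 10 s baseline. Fluorescence was read kinetically at 1 cycle/s for 180 s, with calcium rises flagged as agonism.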
# Numbers stand for hits; - = inactive; ? = inconclusive; . = not tested or not shown.
SMILES,D1 potentiator,D3 antag,D1 antag,D3 ag,D1 agonist
Cc1ccc(-n2nc(C)c3c(C(=O)Nc4ccc(Br)c(C)c4)cc(C)nc32)cc1,-,.,-,-,-
NC(=O)c1ccc(NC(=O)COC(=O)/C=C/c2ccc3c(c2)OCO3)cc1,-,-,-41,-,-
COc1ccc(-c2cc(-c3ccccc3)nc(NN)n2)cc1OC,-,?,-,-,-
COc1ccc(C)cc1S(=O)(=O)N(CC(=O)N1CCOCC1)c1cc(C)cc(C)c1,-,-,-,-,-
Cc1cccc(N2CC(c3nc4ccc(C)cc4[nH]3)CC2=O)c1 (configuration not stated),-,.,-,-,-
CC(C)CC1N=C2c3ccccc3N=C(SCC(=O)NCCc3ccc(Cl)cc3)N2C1=O (configuration not stated),-,.,-,-,-
CCCN(CCC)C(=O)Cn1c(=O)n(-c2ccc(C)c(C)c2)c(=O)c2c3c(sc21)CCCCC3,-,.,-,-,-
Cc1cc(C)c(C)c(S(=O)(=O)N(C)C2CCN(C)CC2)c1C,-,-77.1,-,-,-
Cc1ccc(C(=O)CSc2ncc3c(n2)-c2ccccc2N(Cc2ccc(Cl)cc2)S3(=O)=O)cc1,-,.,-,-,-
CCOC(=O)c1sc(NC(=O)CSc2n[nH]c(-c3ccncc3)n2)c(C#N)c1C,-,-,.,-,-
Cc1cc(C)cc(NC(=O)NCc2noc3ccccc23)c1,-,.,-,-,-
COc1ccc(-c2cn3c(n2)sc2cc(C(=O)NCCc4ccc(OC)cc4OC)ccc23)cc1,-,.,-,-,-
Cc1cccc(-c2nc3c(cnn3-c3ccccc3)c(=O)n2-c2ccc(Cl)cc2)c1,-,.,-36,-,-
O=C1N(Cc2cccc(Cl)c2)C[C@@H]2C[C@@H](c3cccc4ncccc34)N3CCC[C@@]123,-,-,-35,-,-
Cc1c(N/C(=N/S(=O)(=O)c2ccccc2)c2ccc(Cl)cc2)c(=O)n(-c2ccccc2)n1C,-,-,-,-,-
Cc1[nH]c2ccc(C(=O)N3CCN(c4ccccc4F)CC3)cc2c1C,-,.,-,-,-
COc1ccc(-c2cc(C(=O)Nc3cc(OC)cc(C(=O)Nc4cccc(C(F)(F)F)c4)c3)[nH]n2)cc1,-,-,-31,-,-
CCOC(=O)c1cccc(OCC(O)CNCCOc2ccccc2F)c1 (configuration not stated),-,-55,-,-,-
Cc1c(N/C(=N/S(=O)(=O)c2ccc(Cl)cc2)c2ccccc2)c(=O)n(-c2ccccc2)n1C,-,.,-63,.,-
O=C(CN1C(=O)NC2(CCCC2)C1=O)OCc1ccc(Br)cc1,-,-,-66.3,-,-
Cc1cc(C)n(S(=O)(=O)c2ccc(C)c(C)c2C)n1,-,-,-,-,-
CCc1ccc(NCc2cc3ccc(OC)cc3n(CC(=O)Nc3ccccc3C)c2=O)cc1,-,.,-,-,-
Cc1cc(C)cc(NC2=C(c3ccccc3)C(=O)c3ccccc32)c1,-,.,-,-,-
COC(=O)c1c(-c2ccc(Cl)cc2)noc1N1CCN(c2ccc(OC)cc2)CC1,-,.,-,69,-
O=[N+]([O-])c1ccc(N/N=C/c2c[nH]c3ccccc23)cc1,-,-,-,-,81
SMILES,D1 potentiator,D3 antag,D1 antag,D3 ag,D1 agonist
Cc1ccsc1/C=C/C1=Cc2c(sc(NC(=O)CSc3n[nH]c(N)n3)c2C#N)C(C)(C)C1,97.9,-,-,-,33.5
COc1ccc2c(c1)[nH]c1c(=O)n(CCCN3CCOCC3)cnc12,-,-,-30.8,-,-
COc1cc(C)ccc1OCCOCCN(C)Cc1ccccc1,-,?,-,-,-
Cc1ccccc1C(=O)OCc1cc(=O)n2nc(C(C)C)sc2n1,-,.,-,-,-
Cc1ccc(C)c(NC(=S)NC(NC(=O)Cc2cccc3ccccc23)C(Cl)(Cl)Cl)c1 (configuration not stated),-,-50,-,-,-
CCn1c(SCc2nc3ccccc3s2)nc2cc(S(=O)(=O)N3CCOCC3)ccc21,.,-,.,-,.
O=S(=O)(c1ccccc1)c1nnn2c1nc(NCc1ccc(F)cc1)c1sccc12,-,.,-,-,-
COc1ccc(S(=O)(=O)c2cc(NS(=O)(=O)c3ccc(Cl)cc3)c(C)c(C)c2O)cc1,-,.,-,-,-
COc1ccc2c(c1)CCc1c(C(=O)Nc3c(C)nn(Cc4ccccc4Cl)c3C)noc1-2,-,.,-40,-,-
Cc1ccc(-c2c(C)n3c4c(=O)n(C)c(=O)n(C)c4nc3n2-c2cccc(O)c2)cc1,-,.,-,-,-
COc1cc(OC)c2c(-c3ccccc3)cc(=O)oc2c1C(CCN1CCN(c2ccccc2)CC1)c1ccc(N(C)C)cc1 (configuration not stated),-,-62.3,-32.4,-,-

# Source: PubChem
